In test [1] the target is Sphingosine kinase 1 (Homo sapiens) (UniProt Q9NYA1). To be noted: at 1 µM.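 Also: mean SPHK1 inhibition value reported from the GSK PKIS kinase panel screen.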
Test [2] addresses T1, Sphingosine kinase 2 (Homo sapiens) (UniProt Q9NRA0).
T1 sequence (whole entry): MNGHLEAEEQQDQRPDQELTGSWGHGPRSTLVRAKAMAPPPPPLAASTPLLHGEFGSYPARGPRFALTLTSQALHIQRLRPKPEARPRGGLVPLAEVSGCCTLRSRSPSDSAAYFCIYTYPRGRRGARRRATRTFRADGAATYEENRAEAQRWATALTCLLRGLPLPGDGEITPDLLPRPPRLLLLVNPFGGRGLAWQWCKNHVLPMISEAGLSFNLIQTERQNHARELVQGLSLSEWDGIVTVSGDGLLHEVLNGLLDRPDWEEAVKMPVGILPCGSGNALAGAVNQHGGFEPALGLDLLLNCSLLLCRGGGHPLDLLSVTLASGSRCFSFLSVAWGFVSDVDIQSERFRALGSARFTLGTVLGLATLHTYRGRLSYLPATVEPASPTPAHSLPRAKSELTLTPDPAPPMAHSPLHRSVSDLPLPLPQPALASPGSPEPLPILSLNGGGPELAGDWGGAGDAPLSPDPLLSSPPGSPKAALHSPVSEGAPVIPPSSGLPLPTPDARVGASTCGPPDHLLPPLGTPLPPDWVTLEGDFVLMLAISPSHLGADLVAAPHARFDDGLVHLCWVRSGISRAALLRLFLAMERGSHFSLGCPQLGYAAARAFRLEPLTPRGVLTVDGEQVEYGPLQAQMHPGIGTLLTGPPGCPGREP
Particulars: at 0.1 µM.

In test [3] the target is T1, Sphingosine kinase 2 (Homo sapiens). To be noted: at 1 µM.
Test [4] deals with Casein kinase II subunit alpha (Homo sapiens) (UniProt P68400). To be noted: at 0.1 µM.
Test [5] shares this target. To be noted: at 1 µM.
In test [6] the target is T2, Inhibitor of nuclear factor kappa-B kinase subunit alpha (Homo sapiens) (UniProt O15111).
T2 sequence (whole entry): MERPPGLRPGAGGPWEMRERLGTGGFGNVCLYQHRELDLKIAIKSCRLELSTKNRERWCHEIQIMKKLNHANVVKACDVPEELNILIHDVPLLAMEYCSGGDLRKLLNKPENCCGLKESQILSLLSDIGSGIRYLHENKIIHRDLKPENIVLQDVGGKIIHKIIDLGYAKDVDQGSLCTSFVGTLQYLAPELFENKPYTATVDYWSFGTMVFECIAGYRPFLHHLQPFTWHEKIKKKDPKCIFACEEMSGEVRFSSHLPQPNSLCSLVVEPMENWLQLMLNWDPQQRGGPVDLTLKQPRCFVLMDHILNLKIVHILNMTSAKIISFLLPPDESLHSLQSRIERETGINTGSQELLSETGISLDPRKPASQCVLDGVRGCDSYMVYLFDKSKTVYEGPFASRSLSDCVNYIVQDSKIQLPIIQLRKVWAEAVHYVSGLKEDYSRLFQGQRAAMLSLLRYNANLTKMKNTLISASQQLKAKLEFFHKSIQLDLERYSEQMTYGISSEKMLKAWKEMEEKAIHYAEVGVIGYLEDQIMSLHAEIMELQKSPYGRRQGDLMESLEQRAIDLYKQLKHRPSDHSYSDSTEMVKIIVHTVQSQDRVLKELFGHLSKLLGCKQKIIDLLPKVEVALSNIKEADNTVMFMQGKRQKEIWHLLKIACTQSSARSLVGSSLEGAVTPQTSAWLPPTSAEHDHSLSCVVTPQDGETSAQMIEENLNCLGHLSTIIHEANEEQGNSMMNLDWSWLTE
To be noted: at 0.1 µM.

Test [7] has as its target T2, Inhibitor of nuclear factor kappa-B kinase subunit alpha (Homo sapiens). To be noted: at 1 µM.
For test [8], the target named is T3, Inhibitor of nuclear factor kappa-B kinase subunit beta (Homo sapiens) (UniProt O14920).
T3 sequence (whole entry): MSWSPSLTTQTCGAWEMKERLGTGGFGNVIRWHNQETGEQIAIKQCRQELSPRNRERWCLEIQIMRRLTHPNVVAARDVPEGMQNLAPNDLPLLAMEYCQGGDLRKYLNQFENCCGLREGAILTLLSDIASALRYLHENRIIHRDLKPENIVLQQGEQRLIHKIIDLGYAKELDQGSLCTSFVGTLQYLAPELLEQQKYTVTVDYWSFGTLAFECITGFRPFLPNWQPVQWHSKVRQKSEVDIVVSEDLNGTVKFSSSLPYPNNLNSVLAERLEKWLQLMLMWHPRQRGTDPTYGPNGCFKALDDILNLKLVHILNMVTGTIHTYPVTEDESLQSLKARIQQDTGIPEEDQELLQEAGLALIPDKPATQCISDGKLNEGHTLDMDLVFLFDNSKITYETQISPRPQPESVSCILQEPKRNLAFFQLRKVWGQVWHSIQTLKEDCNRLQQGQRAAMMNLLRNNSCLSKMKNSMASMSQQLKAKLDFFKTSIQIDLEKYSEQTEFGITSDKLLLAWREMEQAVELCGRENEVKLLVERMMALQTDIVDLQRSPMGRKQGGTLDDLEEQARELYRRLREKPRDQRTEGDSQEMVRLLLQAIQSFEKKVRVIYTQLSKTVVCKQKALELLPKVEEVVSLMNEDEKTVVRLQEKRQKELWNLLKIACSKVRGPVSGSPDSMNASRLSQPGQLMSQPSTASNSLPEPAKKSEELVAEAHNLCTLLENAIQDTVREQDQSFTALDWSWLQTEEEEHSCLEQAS
Particulars: at 0.1 µM.

The target of test [9] is T3, Inhibitor of nuclear factor kappa-B kinase subunit beta (Homo sapiens). To be noted: at 1 µM.
Test [10] concerns the target T4, Inhibitor of nuclear factor kappa-B kinase subunit epsilon (Homo sapiens) (UniProt Q14164).
T4 sequence (whole entry): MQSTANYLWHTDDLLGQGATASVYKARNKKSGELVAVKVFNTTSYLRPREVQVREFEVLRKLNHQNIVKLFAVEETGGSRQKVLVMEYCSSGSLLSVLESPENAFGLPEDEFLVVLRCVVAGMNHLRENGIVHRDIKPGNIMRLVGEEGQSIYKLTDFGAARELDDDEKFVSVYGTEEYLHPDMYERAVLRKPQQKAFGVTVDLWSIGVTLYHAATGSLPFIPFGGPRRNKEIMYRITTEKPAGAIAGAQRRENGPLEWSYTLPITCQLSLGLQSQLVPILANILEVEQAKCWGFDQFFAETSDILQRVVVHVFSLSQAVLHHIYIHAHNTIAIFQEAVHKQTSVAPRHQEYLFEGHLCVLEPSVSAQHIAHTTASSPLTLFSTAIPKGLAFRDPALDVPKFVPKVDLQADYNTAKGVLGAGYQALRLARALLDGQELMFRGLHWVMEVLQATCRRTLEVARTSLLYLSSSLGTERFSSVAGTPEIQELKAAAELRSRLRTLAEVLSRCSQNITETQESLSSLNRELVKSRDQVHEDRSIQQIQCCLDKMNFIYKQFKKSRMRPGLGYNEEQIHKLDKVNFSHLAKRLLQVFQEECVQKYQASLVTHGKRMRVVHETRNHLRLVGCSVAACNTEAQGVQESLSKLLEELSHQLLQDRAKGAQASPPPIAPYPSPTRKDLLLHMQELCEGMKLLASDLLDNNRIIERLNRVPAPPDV
To be noted: at 0.1 µM.

Test [11] deals with T4, Inhibitor of nuclear factor kappa-B kinase subunit epsilon (Homo sapiens). To be noted: at 1 µM.
The target in test [12] is T5, Serine/threonine-protein kinase Nek1 (Homo sapiens) (UniProt Q96PY6).
T5 sequence (whole entry): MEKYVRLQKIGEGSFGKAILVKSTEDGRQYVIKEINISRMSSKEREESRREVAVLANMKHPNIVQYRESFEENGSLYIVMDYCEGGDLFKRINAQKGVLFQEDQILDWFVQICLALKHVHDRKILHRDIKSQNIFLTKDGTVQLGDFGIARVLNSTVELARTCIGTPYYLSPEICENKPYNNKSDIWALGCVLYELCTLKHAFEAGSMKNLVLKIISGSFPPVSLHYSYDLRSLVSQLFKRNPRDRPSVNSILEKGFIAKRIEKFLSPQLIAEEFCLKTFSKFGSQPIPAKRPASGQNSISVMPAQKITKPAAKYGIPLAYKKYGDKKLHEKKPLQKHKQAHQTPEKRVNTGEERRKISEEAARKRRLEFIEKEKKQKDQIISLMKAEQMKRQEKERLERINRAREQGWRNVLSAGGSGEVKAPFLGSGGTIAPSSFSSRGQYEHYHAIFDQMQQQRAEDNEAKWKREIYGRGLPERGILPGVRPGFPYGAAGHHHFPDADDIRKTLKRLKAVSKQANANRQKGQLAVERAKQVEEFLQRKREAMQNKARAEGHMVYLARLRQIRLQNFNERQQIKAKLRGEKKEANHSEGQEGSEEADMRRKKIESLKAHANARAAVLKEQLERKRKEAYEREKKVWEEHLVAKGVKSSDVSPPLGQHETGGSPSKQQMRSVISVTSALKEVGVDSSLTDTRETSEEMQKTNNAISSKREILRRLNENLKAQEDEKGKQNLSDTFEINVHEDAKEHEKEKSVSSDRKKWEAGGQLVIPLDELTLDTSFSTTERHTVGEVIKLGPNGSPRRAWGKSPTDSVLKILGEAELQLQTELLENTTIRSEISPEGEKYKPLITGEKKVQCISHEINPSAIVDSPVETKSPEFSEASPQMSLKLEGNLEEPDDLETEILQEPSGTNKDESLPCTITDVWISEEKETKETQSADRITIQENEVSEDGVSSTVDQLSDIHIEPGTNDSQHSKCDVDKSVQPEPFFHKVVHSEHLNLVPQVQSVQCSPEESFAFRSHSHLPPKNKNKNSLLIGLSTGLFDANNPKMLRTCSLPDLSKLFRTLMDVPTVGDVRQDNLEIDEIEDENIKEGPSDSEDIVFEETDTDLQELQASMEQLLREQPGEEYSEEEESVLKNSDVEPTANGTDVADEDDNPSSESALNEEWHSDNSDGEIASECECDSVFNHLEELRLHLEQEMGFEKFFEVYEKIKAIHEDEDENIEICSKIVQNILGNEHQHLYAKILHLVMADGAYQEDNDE
To be noted: at 0.1 µM.

The target of test [13] is T5, Serine/threonine-protein kinase Nek1 (Homo sapiens). To be noted: at 1 µM.
Test [14] concerns the target T6, Serine/threonine-protein kinase Nek2 (Homo sapiens) (UniProt P51955).
T6 sequence (whole entry): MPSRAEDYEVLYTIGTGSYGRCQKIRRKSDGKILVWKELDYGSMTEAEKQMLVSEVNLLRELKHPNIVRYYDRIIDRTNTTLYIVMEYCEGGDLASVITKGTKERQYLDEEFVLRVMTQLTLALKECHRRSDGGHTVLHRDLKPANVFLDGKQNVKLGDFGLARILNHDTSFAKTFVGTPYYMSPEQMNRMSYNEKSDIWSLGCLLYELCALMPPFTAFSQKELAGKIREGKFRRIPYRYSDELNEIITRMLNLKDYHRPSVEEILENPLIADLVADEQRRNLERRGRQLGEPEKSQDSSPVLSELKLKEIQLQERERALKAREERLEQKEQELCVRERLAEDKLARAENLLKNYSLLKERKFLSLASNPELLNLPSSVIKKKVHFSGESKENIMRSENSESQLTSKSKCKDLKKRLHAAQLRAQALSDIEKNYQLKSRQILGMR
Particulars: at 0.1 µM.

Test [15] concerns the target T6, Serine/threonine-protein kinase Nek2 (Homo sapiens). To be noted: at 1 µM.
The target of test [16] is Serine/threonine-protein kinase Nek6 (Homo sapiens) (UniProt Q9HC98). To be noted: at 0.1 µM.
Test [17] shares this target. Particulars: at 1 µM.
For test [18], the target named is Serine/threonine-protein kinase Nek7 (Homo sapiens) (UniProt Q8TDX7). Particulars: at 0.1 µM.
For test [19] the target is unchanged. To be noted: at 1 µM.
Test [20] has as its target T7, Serine/threonine-protein kinase Nek9 (Homo sapiens) (UniProt Q8TD19).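 Also: reported value is the mean percent inhibition of NEK9.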
T7 sequence (whole entry): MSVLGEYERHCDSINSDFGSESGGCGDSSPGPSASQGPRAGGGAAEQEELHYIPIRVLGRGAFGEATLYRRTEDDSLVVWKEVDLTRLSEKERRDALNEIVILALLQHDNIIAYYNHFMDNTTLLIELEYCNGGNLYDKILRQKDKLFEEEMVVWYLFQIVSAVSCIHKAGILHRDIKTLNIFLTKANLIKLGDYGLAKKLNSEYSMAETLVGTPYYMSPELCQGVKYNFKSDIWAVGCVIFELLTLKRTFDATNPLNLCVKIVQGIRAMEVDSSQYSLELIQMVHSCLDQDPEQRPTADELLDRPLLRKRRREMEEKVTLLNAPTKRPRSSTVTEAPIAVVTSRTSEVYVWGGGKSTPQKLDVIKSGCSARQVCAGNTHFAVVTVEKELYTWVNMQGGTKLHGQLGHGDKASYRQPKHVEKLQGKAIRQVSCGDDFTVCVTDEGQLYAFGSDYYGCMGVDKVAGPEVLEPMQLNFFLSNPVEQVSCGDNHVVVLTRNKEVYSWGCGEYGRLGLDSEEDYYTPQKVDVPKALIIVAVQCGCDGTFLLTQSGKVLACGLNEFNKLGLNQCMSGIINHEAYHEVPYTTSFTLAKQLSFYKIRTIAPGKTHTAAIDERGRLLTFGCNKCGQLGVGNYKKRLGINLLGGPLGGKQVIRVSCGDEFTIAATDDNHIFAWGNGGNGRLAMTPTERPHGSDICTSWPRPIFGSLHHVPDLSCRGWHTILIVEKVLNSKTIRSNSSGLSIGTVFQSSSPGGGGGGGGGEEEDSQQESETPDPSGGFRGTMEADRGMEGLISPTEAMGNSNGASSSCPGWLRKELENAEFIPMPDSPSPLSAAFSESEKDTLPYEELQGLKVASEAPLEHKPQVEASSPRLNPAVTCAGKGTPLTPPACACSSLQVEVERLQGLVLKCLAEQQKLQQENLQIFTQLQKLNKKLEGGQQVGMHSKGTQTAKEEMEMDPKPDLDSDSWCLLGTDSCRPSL
Particulars: at 0.1 µM.

Where “and” joins values, the source holds several entries; their conditions need not be identical. Equal values may be shown once.

Broadly, the inhibition is the change of the read-out against control, counted positive when it falls.

Sequence of Serine/threonine-protein kinase Nek7 (Homo sapiens) (Q8TDX7 whole entry, looked up): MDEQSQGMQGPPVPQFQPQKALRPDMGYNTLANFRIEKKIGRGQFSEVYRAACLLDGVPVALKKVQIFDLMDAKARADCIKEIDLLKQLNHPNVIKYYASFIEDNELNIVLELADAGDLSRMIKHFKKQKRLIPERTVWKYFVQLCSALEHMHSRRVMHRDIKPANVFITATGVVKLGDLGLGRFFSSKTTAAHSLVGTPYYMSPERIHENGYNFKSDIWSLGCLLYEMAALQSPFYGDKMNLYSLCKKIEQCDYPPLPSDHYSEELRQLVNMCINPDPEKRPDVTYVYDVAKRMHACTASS
Sequence of Serine/threonine-protein kinase Nek6 (Homo sapiens) (Q9HC98 whole entry): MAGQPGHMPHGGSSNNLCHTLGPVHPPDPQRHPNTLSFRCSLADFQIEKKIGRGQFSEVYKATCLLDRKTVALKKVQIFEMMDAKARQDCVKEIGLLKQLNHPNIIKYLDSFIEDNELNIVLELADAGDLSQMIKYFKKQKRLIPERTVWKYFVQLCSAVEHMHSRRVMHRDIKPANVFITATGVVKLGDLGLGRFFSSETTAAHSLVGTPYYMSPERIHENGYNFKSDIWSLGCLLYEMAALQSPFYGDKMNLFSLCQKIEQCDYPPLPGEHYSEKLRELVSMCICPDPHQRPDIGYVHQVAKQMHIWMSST
Sequence of Casein kinase II subunit alpha (Homo sapiens) (P68400 whole entry, looked up): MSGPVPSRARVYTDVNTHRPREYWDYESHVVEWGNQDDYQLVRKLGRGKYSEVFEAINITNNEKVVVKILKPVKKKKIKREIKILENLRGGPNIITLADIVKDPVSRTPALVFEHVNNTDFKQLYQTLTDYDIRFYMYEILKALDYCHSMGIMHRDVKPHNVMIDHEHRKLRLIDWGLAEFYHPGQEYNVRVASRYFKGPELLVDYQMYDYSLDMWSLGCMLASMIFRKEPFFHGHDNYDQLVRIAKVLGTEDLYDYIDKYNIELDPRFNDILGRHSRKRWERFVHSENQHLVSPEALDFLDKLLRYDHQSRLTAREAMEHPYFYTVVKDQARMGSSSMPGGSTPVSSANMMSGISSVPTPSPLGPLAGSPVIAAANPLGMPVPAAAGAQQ
Sequence of Sphingosine kinase 1 (Homo sapiens) (Q9NYA1 whole entry): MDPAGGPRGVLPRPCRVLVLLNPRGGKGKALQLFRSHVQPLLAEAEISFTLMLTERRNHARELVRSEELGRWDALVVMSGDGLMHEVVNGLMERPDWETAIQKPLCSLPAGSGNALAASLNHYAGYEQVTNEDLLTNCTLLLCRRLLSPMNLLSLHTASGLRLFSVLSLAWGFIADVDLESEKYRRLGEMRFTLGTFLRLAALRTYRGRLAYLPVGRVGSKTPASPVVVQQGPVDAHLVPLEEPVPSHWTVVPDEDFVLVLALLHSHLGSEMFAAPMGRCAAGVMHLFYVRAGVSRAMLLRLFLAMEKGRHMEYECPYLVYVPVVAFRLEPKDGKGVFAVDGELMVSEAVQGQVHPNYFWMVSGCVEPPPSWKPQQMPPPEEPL

In the case of `CN1CCN(Cc2ccc(-c3cc4ncnc(Nc5ccc(OCc6cccc(F)c6)c(Cl)c5)c4s3)o2)CC1`, the inhibition in test [1] is 3.16% and -4.57%; in [2], 0.42% and -0.46%; in test [3] it was 2.36% and -0.62%; in test [4], 12.7% and 7.35%; in test [5], 3.7% and 10.5%; in [6], 4.53% and 11.4%. In addition, the inhibition in [7] is 2.93% and 6.95%; in [8], 2.82% and 5.97%; in test [9] it was 3.27% and 6.18%; in test [10] it was 3.75% and 4.88%; in test [11] it was 4.6% and 4.24%; in test [12], 1.24% and 3.95%. The inhibition is 2.68% and 4.85% in test [13]; 3.46% and 4.63% in test [14]; 2.94% and 4.7% in [15]; -1.83% and 5.78% in test [16]; 0.03% and 5.91% in test [17]; 2.08% and 6.06% in test [18]. The inhibition was 5.67% and 4.39% in test [19]; -2.04% and 6.24% in test [20].

The values above are taken from ChEMBL document CHEMBL1961873, “Compounds: GSK PKIS; Assays: Nanosyn kinase panel” (2012).
